Out of some 150,000 compounds screened, about 540 (0.36%) showed an effect of 50% or more. For the sample, strong results were picked, then their nearest neighbours and some compounds at random.
test system: Plasmodium falciparum; experiment: Primary screen in NF54 nanoGlo assay, in single point, at 2uM, 72h; a lower Z score goes with more inhibition; format: functional, Erythrocyte; conditions: timepoint 72 hour

SMILES | % Inhibition [%] | Z score
CCC(C(=O)Nc1ccc2c(c1)CN(CCc1ccc(OC)c(OC)c1)C(=O)C(C)O2)c1ccccc1 (centres undefined) | 91 | -17.08
NC(=O)N1CCCC(C(=O)N2CCCC2c2ccc(F)c(F)c2)C1 (centres undefined) | 0 | 0.02
CN1CCCN(c2ccc(NC(=O)c3nn(-c4ccccc4)c(=O)c4ccccc34)cc2F)CC1 | 82 | -6.28
CN1CCC(N(C)C(=O)c2ccccc2NC2CCCCC2)CC1 | 6 | -1.03
Cc1cc(C)c(-c2ccc(C(=O)N(C)CCn3ccnc3C)cc2)cc1C | -5 | 0.69
CC(C)(C)OC(=O)NC1CC(NCC(O)c2ccco2)C12CCC2 (centres undefined) | 0 | 0.02
COc1ccc(-c2nnc(-c3nc(NCc4ccc5c(c4)OCO5)c4ccccc4n3)o2)cc1 | -7 | 1.27
O=C(NCCN1CCC[C@H](CO)C1)c1cccc(-c2ccc3occc3c2)c1 | -3 | 0.37
O=C(CN1CCCN(c2ccc(C(F)(F)F)cn2)CC1)Nc1ccccc1 | 0 | 0.05
Cc1cc(=O)[nH]c(-n2nc(C3CC3)cc2NC(=O)c2ccc(C(C)(C)C)cc2)n1 | 57 | -4.8
CCCN1C(=O)c2ccccc2N2C(=O)CC[C@@]12C(=O)Nc1ccccc1 | 88 | -14.36
Cc1ccc(NC(=O)c2c(C)nc3sc(C(=O)NCc4ccccc4)c(N)c3c2-c2cccs2)c(C)c1 | 61 | -9.57
CC[C@H](C)NC(=O)c1sc2nc(C)c(C(=O)Nc3ccc(C)cc3C)c(-c3cccs3)c2c1N | 17 | -2.61
Cc1c(Cl)cccc1NC(=O)c1sccc1S(=O)(=O)N1CCc2ccccc2C1 | 1 | -0.1
CCn1cc(NC(=O)c2cc(C3CC3)nc3onc(-c4cnn(CC)c4C)c23)c(C)n1 | 8 | -1.2
COC(=O)c1cn(Cc2cccnc2)cc2c(O)nnc1-2 | 0 | -0.02
Cc1ccc(C(=O)N2CCC[C@H](CCC(=O)N3CCN(c4ccccn4)CC3)C2)s1 | -8 | 1.24
CCC(CC)n1nc(C(=O)NCC23CCCN2CCC3)cc1C | -15 | 2.13
CC(C)(Oc1cc2c(cc1-c1cncc(C3CC3)c1)CCO2)C(=O)O | -1 | 0.1
CCC(C)CS(=O)(=O)NC(C)C1CC1 (centres undefined) | -4 | 0.39
CC(C)c1cc(=O)[nH]c(-n2nc(C3CC3)cc2NC(=O)c2ccccc2C(F)(F)F)n1 | 18 | -3.33

SMILES | % Inhibition [%] | Z score
CC(=O)Nc1ccccc1CN(Cc1ccc(F)cc1F)C1CC1 | 9 | -0.85
CC(C)c1cc(NCCCn2ccnn2)nc(N)n1 | -5 | 0.75
Cc1ccc2c(c1)c1c(n2CCc2ccncc2)CCCN(C)C1 | 4 | -0.46
Cc1ccc(S(=O)(=O)n2cc(C)[nH]c2=O)cc1 | -23 | 2.15
Cc1[nH]c2ncnc(NC(=O)c3cccc(S(=O)(=O)NC4CC4)c3)c2c1C | -21 | 3.01
CC(=O)c1cc(-c2cc(O)cc(CC[C@H]3CCCCN3)c2)ccc1O | 78 | -7.86
CCc1noc(CCNC(=O)Nc2cc(C)nn2C2CCCCC2)n1 | -3 | 0.5
c1ccc(C2=NN(c3ccc(-c4cc(-c5ccccc5)[n+](-c5ccccc5)c(-c5ccccc5)c4)cc3)[C@H](c3ccccc3)C2)cc1 | 91 | -14.02
Cc1ccn(C2CCN(C(=O)C(C)(C)c3c[nH]cn3)CC2)n1 | -6 | 1.19
Cc1cnccc1NCCNC1CCN(c2ccc3c(c2)CCC3)CC1 | 85 | -13.14
CN(C)c1ccc(NC(=O)C2(N(Cc3ccccc3)C(=O)Cn3nnc4ccccc43)CCCCC2)cc1 | 51 | 0.77
Cc1ccc(CNC(=O)CN2CCN(C(=O)Nc3ccc(Cl)cc3)CC2=O)o1 | 7 | -1.32
Cc1cccn(CC(=O)NCC(=O)Nc2cccnc2)c1=O | -6 | 0.7
Cc1ccc(C)c(N/C(=N\OCc2ccc(Cl)cc2)c2nonc2N)c1 | -1 | 0.28
O=C(N[C@H]1CCS(=O)(=O)C1)c1cccc(Oc2cccc(C(F)(F)F)c2)c1 | -25 | 2.94
CN(C(=O)CC1(C(=O)O)CCC1)[C@H]1CCOc2ccc(Br)cc21 | 1 | -0.26
COc1cc(CN2C(=O)C(C)C(C)C2=O)ccn1 (centres undefined) | -12 | 1.96
NC(=NCCOc1ncc(Cl)cc1Cl)N1CCOCC1 | -11 | 1.79
CCc1c(C)nc(C)nc1N1CC[C@H](NC(=O)c2cc(C)on2)[C@@H](O)C1 | 8 | -1.41
N#Cc1cccc(CN2Cc3nc[nH]c3C[C@H]2C(=O)NCc2ccco2)c1 | -5 | 0.75
Cc1c(-c2nn(-c3nc(C4CC4)cc(C(F)(F)F)n3)c(-c3cnn(C)c3C)c2Cl)cnn1C | 76 | -8.32

Source: ChEMBL document CHEMBL4888484, “Replenishing the malaria drug discovery pipeline: Screening and hit evaluation of the MMV Hit Generation Library 1 (HGL1) against asexual blood stage Plasmodium falciparum ,using a nano luciferase reporter read-out” (2022)
